From PubChem
NFkB transloc inh – blocks IL-1B driven NFkB nuclear translocation in HUVEC cells. HUVEC IL-1B NFkB p65 nuclear translocation imaging. inhibition, % at 2 µM. 0.43% of 94,000 active. AID 796;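 active = inhibition above about 30% together with a positive call from visual inspection of the well image, limit read from the data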;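 also: nuclear over cytoplasmic p65 intensity ratio measured by imaging; 0% = IL-1B stimulated DMSO wells and 100% = unstimulated DMSO wells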
Phagocyt inh – inhibitors of macrophage phagocytosis; 0.07% of 110,000 active; inhibition, % at 5 µM; J774A.1 macrophage IgG-bead phagocytosis, imaging;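 active = inhibition above the mean of the plate negative controls plus 5 SD, cut at about 13% in these data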;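 also: phagocytic index as fraction of beads internalized from green versus red external bead signal; plate controls were DMSO negative control for no effect and cytochalasin-D positive control for full effect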
NFkB transloc pot – enhances IL-1B driven NFkB nuclear translocation. 0.3% of 94,000 active. activation, % at 2 µM. HUVEC IL-1B NFkB p65 nuclear translocation imaging. AID 819;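 active = activation above 40%, about the mean plus 3 SD, also judged a hit on visual image review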;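 also: percent activation is computed from the nuclear over cytoplasmic p65 intensity ratio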
Pyk2 oligo antag – Pyk2 (human) oligomerization antagonism. Q14289. Q293 cells, Pyk2 FERM NanoBiT luminescence; active compounds read low. z-score (the deposit names both 25 µM and 10 µM). 0.83% of 99,000 active. AID 1347419;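 active = Z-score of -3 or lower, scaled per plate to the spread of control and sample wells; inactive = z-score above -3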;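 also: negative z-score means lost luminescence so less FERM oligomerization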
Target sequence (Q14289 whole entry, looked up): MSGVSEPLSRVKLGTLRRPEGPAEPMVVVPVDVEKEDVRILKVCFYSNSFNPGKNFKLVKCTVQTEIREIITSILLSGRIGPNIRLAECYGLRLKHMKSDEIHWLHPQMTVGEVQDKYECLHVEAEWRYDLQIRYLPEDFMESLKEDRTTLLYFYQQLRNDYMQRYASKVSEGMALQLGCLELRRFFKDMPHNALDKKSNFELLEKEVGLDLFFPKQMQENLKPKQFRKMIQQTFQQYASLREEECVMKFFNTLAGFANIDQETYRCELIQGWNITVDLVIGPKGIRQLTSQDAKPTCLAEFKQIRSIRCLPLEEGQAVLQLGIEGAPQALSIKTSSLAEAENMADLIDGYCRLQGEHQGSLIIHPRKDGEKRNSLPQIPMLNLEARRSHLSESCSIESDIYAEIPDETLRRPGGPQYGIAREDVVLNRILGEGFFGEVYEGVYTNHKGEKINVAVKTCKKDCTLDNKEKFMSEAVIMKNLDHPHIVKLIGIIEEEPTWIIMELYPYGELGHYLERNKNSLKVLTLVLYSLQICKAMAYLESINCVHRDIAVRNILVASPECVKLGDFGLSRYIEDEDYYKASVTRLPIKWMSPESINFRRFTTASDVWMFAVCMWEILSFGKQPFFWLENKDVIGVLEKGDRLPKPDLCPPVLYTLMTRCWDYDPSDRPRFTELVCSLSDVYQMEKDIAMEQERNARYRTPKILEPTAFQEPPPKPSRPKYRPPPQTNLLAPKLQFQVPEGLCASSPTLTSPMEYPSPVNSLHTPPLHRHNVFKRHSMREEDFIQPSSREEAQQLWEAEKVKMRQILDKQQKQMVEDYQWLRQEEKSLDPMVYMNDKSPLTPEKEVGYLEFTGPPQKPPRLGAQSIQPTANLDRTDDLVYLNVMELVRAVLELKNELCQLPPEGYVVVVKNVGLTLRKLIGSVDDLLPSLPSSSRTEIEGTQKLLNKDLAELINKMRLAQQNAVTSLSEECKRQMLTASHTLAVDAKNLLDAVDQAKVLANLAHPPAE
HUVEC tox IL1B – toxic to HUVEC cells under IL-1B stimulation; HUVEC cell count loss, Hoechst imaging, IL-1B stimulated; cell count reduction, % at 2 µM; 0.41% of 94,000 active;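 active = cell count reduction more than 3 SD above the screen-wide mean, cut at about 70% in these data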;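 also: normalized per plate to untreated control cells as the no-loss baseline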
An asterisk follows results filed as active; ? = inconclusive; / = no result shown; [ ] = remark or other dose. Rows were chosen to be rich in hits. Some 1.4% of all compounds tested hit in one or more screens of this group.

SMILES	NFkB transloc inh	Phagocyt inh	NFkB transloc pot	Pyk2 oligo antag	HUVEC tox IL1B
COc1ccc(N2CCN(C(=O)Cc3nn(C)c(=O)c4ccccc34)CC2)cc1	-4	0	4	0.58	1
CCOc1cc(S(=O)(=O)NCCc2ccccc2C)c(OCC)cc1-n1cnnn1	-26	0	26	-1.1	-8
CCN(CC)c1ccc2cc(-c3nc4ccccc4[nH]3)c(=O)oc2c1	-11	0	11	-2.3	-2
CC(C)NC(=O)Cc1ccc(Br)cc1	-11	-2	11	-0.05	-84
Cc1ccc(-n2cnnn2)c(S(=O)(=O)N2CCOCC2)c1	35*	-3	-35	-0.67	-67
COc1ccccc1OCc1nc(Cc2ccc(Cl)cc2)no1	-42	0	42*	-0.26	3
COc1cccc(-c2nn(C)c3sc(C(=O)N4CCN(c5ccccn5)CC4)cc23)c1	/	0	/	-3.9*	/
CC1=C(C)SC(=C(C#N)c2nnc(N3CCOCC3)n2-c2ccccc2)S1	/	0	/	/	/
CCN1CCN(c2nc3c(c(=O)n(C)c(=O)n3C)n2Cc2cccc3ccccc23)CC1	0	0	0	0.32	-17
COc1ccc(S(=O)(=O)N(CC(=O)N/N=C/c2cccs2)c2cc(C)cc(C)c2)cc1OC	-2	-1	2	-3*	-3
Cc1ccc(NS(=O)(=O)c2ccc(C(=O)N3CCCN(C)CC3)cc2)cc1	1	/	-1	0.95	-27
CCc1ccc(NC(=O)C2CCN(S(=O)(=O)c3c(C)[nH]c(=O)[nH]c3=O)CC2)cc1	-9	/	9	0.1	-21
O=C(NCc1ccc(-c2nc3ccccc3s2)cc1)c1ccc(Br)o1	/	-7	/	/	/
Cc1ccc(C2CC2C(=O)NNC(=S)Nc2cccc(C)c2)cc1 (stereo not drawn)	-9	/	9	-0.1	10
COC(=O)C1=C(C)NC2=C(C(=O)CCC2)C1c1cn(Cc2ccc(Br)cc2)nc1-c1ccccc1 (stereo not drawn)	-3	3	3	-2.3	-58
CCCCCC(=O)NC(NC(=S)N1CCOCC1)C(Cl)(Cl)Cl (stereo not drawn)	-9	/	9	-1	-14
CC(C)C(=O)N1CCN(c2ccc(NC(=O)c3ccc4c(c3)OCCO4)cc2Cl)CC1	-14	0	14	-3.6*	-7
O=C(CCCN1C(=O)c2cccnc2C1=O)N1CC(=O)N(CCc2ccccc2)C(=O)C1	4	-1	-5	0	2
CCOCc1cn(CC(=O)c2ccc(Cl)cc2)c(C)nc1=N	5	0	-5	0.43	81*
Cc1noc(C)c1COc1ccc(C(=O)OCC(=O)Nc2ccc3ccccc3c2)cc1	-4	0	4	0.13	92*
Cc1cc(C)c2c(=O)[nH]c(SCC(=O)NCc3ccccc3)nc2n1	46*	2	-46	-0.57	-9
Cc1c(-c2ccc(F)cc2)[n+](=O)c(-c2ccc(F)cc2)c(C)n1[O-]	-12	2	12	-0.92	-1
CCOC(=O)c1nn(-c2cccc(OC)c2)c(-c2ccccc2)c1C(=O)c1ccccc1	-2	/	2	-4.2*	-12
CCCN1/C(=C2/SC(=S)N(CC)C2=O)C=Cc2ccccc21	-23	1	23	-3.1*	-7
COc1ccc(-n2c(Cc3cccn3C)nnc2SCC(=O)NC2CCCCC2)cc1	/	0	/	/	/
SMILES	NFkB transloc inh	Phagocyt inh	NFkB transloc pot	Pyk2 oligo antag	HUVEC tox IL1B
Clc1ccc(-n2cnnn2)cc1	-3	-1	3	1.4	2
O=[N+]([O-])c1ccc(-c2nc(-c3cccs3)c(-c3cccs3)[nH]2)cc1	-5	/	5	-4.2*	9
COc1ccc(N(CC(=O)Nc2ccc(C)c(C)c2)S(=O)(=O)c2c(C)n[nH]c2C)cc1	-62	-1	?	-3.3*	-46
O=C(O)c1cc(NCc2ccc3c(c2)OCO3)ccc1N1CCOCC1	54*	-1	-54	-0.31	-24
CC(=O)c1c(C)n(-c2ccccc2)c2ccc(OCC(O)CN3CCOCC3)cc12 (stereo not drawn)	-12	0	12	1.1	-3
CC(=O)OC1=Cc2c(ccc3ccc(=O)oc23)OC1(C)C	-19	/	19	0.12	6
CCOC(=O)Cn1c(-c2cccnc2Cl)nc2cc(Cl)c(Cl)cc21	4	0	-4	-3.8*	-37
COc1cc(NC(=O)CN(c2ccc(C)cc2)S(=O)(=O)c2c(C)n[nH]c2C)cc(OC)c1	8	-1	-8	-2.6	-11
O=C1OC(c2ccccc2)=C/C1=C/c1cccs1	/	-2	/	/	/
CNc1nc(SCC(=O)OC)nc(N2CCOCC2)n1	/	74*[artifact]	/	1.4	/
CCCCc1c(C)nc2c(OC)cccc2c1SCCC(=O)O	/	0	/	/	/
Cc1ccn2c(-c3n[nH]c(=S)n3Cc3ccccc3)c(C)nc2c1	/	-1	/	/	/
CC(C)(C)C1=C[C@@H](CO)C[C@@H](CO)C1	1	/	-1	0	2
COc1cccc(CNC(=O)C2(C)Oc3ccccc3NC2=O)c1 (stereo not drawn)	-4	-2	4	-1.1	0
O=C(C1CCCN(S(=O)(=O)c2ccc(Br)s2)C1)N1CCCCCC1 (stereo not drawn)	33*	4	-33	-0.5	-3
CCN(CC)C(=O)CSc1nnc(-c2ccccc2)n1-c1ccccc1	38*	-1	-38	-0.83	-42
COc1ccccc1C(=O)Nc1nnc(-c2ccc3c(c2)CCCC3)o1	53*	1	-53	/	-14
CCCOc1ccc(C(=O)N2CCN(c3ccc(N)cc3Cl)CC2)cc1	-6	3	6	-3.9*	24
CCOC(=O)c1sc(NC(=O)C2CCCO2)c(C(=O)OCC)c1C (stereo not drawn)	/	0	/	/	/
CCc1cc2c(=O)c(-c3cscn3)coc2c(CN(C)C)c1O	-14	/	14	-3.4*	-2
Cn1c(N)c(N2CCCCC2)c(=O)n(CC(=O)Nc2ccc(Cl)c(Cl)c2)c1=O	12	/	-12	-0.18	27
CCOc1ccc(NC(=O)COC(=O)c2cccnc2)cc1	-23	-2	23	0.87	5
CCN(CC)S(=O)(=O)c1ccc2c(c1)C(=NO)c1cc(S(=O)(=O)N(CC)CC)ccc1-2	-9	/	9	-3*	-45
O=c1ccc2cc(S(=O)(=O)N3CCOCC3)ccc2o1	3	7	-3	1.7	-35
Cc1cc(C(=O)Cn2ncc(Cl)c(Cl)c2=O)c(C)n1CC(F)(F)F	/	-11	/	/	/
SMILES	NFkB transloc inh	Phagocyt inh	NFkB transloc pot	Pyk2 oligo antag	HUVEC tox IL1B
Cc1nnc(SCc2ccccc2C#N)n1-c1ccccc1	-24	0	24	-0.7	82*
Cc1cc(C)n(/N=C/c2c[nH]c3ccccc23)c(=O)c1C#N	-11	1	11	-0.3	-10
CCOc1ccc(N=C2NC(=O)S/C2=C\c2ccc(Cl)cc2)cc1	20	-1	-20	0.42	-3
COc1cccc(C(=O)Oc2cc(-c3ccccc3)no2)c1	/	165*	/	-0.55	/
FC(F)C(F)(F)C(F)(F)C(F)(F)c1cc(-c2ccccc2)n[nH]1	/	9	/	-3.4*	/
CCOC(=O)N1CCC(Nc2c(NCCCN(C)Cc3ccccc3)c(=O)c2=O)CC1	-42	0	42*	/	-7
COC(=O)c1ccc(Cl)c(NC(=O)NC23CC4CC(CC(C4)C2)C3)c1	-32	0	32	-3.6*	-13
CCOC(=O)CSc1nnc([C@H](C)NC(=O)OC(C)(C)C)o1	-22	-1	22	-0.51	-26
